The target in assay [1] is Calcium/calmodulin-dependent protein kinase type II subunit alpha (Homo sapiens) (UniProt Q9UQM7). The conditions noted are these: at 1 µM.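 Note: reported value is a mean percent inhibition of CAMK2A.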
The target of assay [2] is Calcium/calmodulin-dependent protein kinase type II subunit delta (Homo sapiens) (UniProt Q13557). Particulars: at 0.1 µM.
Assay [3] shares this target. The conditions noted are these: at 1 µM.
Assay [4] has as its target T1, Calcium/calmodulin-dependent protein kinase type IV (Homo sapiens) (UniProt Q16566).
T1 sequence (whole entry): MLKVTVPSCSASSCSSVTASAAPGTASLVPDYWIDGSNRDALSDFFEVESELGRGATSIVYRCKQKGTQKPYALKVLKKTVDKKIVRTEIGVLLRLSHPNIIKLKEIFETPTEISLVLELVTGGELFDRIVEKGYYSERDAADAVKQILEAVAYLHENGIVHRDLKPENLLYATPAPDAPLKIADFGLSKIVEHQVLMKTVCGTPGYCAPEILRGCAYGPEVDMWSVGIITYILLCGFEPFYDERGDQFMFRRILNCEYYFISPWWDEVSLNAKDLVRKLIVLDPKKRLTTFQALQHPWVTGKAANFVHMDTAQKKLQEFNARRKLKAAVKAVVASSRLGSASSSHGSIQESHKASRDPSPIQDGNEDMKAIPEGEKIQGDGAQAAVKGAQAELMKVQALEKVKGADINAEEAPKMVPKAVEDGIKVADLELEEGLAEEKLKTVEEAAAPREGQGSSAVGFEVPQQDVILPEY
The conditions noted are these: at 0.1 µM.

For assay [5], the target named is T1, Calcium/calmodulin-dependent protein kinase type IV (Homo sapiens). The conditions noted are these: at 1 µM.
Assay [6] addresses T2, Serine/threonine-protein kinase Chk1 (Homo sapiens) (UniProt O14757).
T2 sequence (whole entry): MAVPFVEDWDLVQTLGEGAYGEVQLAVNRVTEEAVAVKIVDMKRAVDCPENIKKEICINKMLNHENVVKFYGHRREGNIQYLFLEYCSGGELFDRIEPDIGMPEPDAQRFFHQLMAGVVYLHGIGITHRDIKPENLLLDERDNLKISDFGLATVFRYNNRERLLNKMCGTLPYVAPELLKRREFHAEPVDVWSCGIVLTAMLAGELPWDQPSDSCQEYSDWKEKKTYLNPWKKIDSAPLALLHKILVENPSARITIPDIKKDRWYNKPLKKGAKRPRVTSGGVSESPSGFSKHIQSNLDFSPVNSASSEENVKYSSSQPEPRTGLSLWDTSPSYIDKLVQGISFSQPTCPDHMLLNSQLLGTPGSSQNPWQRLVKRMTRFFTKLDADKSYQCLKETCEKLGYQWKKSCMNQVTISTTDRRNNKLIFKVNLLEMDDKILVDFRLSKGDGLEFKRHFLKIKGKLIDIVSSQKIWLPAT
The conditions noted are these: at 0.1 µM.

The target in assay [7] is T2, Serine/threonine-protein kinase Chk1 (Homo sapiens). Particulars: at 1 µM.
The target in assay [8] is Serine/threonine-protein kinase Chk2 (Homo sapiens) (UniProt O96017). The conditions noted are these: at 0.1 µM.
Chain of Serine/threonine-protein kinase Chk2 (Homo sapiens) (O96017 whole entry): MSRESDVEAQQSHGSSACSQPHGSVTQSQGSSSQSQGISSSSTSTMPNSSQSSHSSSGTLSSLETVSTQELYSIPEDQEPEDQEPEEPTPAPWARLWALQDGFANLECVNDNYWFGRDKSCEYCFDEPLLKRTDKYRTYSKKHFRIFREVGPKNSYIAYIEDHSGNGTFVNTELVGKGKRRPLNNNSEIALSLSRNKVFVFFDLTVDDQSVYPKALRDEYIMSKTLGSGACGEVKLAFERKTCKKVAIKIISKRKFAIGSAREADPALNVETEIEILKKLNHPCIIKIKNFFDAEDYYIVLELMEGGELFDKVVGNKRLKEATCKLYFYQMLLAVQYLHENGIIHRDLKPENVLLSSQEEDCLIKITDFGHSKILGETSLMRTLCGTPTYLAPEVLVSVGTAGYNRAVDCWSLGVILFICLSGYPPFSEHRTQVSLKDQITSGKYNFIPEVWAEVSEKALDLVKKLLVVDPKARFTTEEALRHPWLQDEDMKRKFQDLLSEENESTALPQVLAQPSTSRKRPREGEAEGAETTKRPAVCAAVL
The target is the same in assay [9]. The conditions noted are these: at 1 µM.
For assay [10], the target named is Death-associated protein kinase 1 (Homo sapiens) (UniProt P53355). The conditions noted are these: at 0.1 µM.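 Note: reported figure is the mean inhibition of DAPK1.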
Chain of Death-associated protein kinase 1 (Homo sapiens) (P53355 whole entry, looked up): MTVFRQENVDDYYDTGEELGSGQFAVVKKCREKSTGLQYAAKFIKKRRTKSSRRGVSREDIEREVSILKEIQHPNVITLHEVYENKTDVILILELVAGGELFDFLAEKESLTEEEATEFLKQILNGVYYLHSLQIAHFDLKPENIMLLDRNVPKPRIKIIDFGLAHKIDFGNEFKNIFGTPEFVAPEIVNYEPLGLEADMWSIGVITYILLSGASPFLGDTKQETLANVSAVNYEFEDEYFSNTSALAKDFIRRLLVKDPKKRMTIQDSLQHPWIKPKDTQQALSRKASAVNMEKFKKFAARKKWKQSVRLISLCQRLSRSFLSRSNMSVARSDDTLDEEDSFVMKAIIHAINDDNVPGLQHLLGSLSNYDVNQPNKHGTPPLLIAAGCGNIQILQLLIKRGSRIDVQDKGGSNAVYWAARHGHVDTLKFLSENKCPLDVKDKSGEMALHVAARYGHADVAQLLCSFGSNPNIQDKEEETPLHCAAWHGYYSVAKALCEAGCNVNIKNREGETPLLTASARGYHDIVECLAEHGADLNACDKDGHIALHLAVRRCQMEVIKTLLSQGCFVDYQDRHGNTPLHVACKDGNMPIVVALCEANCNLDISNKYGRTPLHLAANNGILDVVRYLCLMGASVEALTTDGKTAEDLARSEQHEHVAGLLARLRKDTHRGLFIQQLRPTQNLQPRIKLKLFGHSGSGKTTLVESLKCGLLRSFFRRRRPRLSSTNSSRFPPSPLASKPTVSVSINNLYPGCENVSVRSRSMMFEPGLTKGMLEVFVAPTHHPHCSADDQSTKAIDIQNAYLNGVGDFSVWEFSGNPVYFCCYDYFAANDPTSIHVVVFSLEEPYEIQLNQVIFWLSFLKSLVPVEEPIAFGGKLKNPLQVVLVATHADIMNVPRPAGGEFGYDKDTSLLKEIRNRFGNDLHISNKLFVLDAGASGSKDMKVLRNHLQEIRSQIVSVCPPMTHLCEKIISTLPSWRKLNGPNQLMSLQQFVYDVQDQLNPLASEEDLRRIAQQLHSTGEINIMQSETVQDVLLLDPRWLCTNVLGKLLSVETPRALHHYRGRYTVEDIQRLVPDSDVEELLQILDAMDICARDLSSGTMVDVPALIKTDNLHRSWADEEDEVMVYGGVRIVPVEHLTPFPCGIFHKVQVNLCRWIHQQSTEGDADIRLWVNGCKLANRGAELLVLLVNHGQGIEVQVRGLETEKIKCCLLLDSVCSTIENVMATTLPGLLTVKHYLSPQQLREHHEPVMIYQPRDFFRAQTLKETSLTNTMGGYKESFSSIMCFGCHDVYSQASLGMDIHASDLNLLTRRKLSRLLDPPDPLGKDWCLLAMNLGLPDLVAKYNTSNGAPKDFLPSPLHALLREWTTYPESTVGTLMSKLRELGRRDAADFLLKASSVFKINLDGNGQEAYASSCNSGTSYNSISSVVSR

Chain of Calcium/calmodulin-dependent protein kinase type II subunit delta (Homo sapiens) (Q13557 whole entry): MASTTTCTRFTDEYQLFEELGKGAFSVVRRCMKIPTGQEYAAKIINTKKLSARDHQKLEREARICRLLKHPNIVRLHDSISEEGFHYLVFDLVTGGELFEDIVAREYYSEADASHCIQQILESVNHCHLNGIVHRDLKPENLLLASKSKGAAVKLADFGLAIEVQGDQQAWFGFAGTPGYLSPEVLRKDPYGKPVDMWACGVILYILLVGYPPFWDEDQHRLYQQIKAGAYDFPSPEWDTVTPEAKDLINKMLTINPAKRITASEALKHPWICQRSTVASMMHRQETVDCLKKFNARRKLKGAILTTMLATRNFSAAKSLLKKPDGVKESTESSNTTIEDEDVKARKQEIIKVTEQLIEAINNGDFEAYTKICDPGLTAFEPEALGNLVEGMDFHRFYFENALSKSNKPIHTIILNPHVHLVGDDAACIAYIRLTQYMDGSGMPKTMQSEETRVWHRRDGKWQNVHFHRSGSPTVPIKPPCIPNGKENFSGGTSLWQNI
Chain of Calcium/calmodulin-dependent protein kinase type II subunit alpha (Homo sapiens) (Q9UQM7 whole entry): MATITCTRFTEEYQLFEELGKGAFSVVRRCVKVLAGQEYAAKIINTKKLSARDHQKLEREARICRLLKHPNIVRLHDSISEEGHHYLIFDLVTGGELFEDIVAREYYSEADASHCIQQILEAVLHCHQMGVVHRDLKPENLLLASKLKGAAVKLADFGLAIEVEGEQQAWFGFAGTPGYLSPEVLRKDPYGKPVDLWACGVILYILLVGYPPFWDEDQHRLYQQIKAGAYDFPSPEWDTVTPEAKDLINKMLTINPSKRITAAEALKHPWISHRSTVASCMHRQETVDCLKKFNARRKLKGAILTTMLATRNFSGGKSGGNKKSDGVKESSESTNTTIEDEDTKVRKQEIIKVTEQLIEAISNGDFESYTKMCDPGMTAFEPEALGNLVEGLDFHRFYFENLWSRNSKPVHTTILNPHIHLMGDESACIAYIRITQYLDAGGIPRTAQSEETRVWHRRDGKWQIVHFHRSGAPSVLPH

The term inhibition denotes the drop in the measured response relative to a control, in per cent. For `COc1cc(/C=N/Nc2ncnc3c2cnn3C(C)C)ccc1O`, the inhibition was 0.99% in [1]; 0.75% in [2]; 3.93% in [3]; 0.62% in assay [4]; -1.97% in assay [5]; 3.18% in [6]. Besides, the inhibition amounted to 4.84% in assay [7], 0.04% in assay [8], 1.88% in assay [9] and 1.63% in assay [10].
As to `NS(=O)(=O)c1ccc(N/N=C2\C(=O)Nc3ccc(Cl)cc32)cc1`, the inhibition is 4.05% in assay [1]; 2.98% in [2]; 4.81% in assay [3]; -0.73% in assay [4]; -3.41% in assay [5]; -3.35% in assay [6]. Also, the inhibition in assay [7] is -2.04%; in [8], -2.37%; in assay [9], 0.53%; in [10], -4%.
On to `Cc1cc(-c2ccccn2)cc(C)c1/C=C/c1cncc(-c2nn[nH]n2)c1`, for which the inhibition in assay [1] is 1.59%; in assay [2], 2.75%; in assay [3], 5%; in [4] it was -1.17%; in assay [5] it was -1.4%; in [6], 4.62%. The inhibition in assay [7] was 4.81%; in assay [8] it was 2.62%; in assay [9] it was 4.43%; in assay [10] it was 6.16%.
For the compound `Cc1ccc(NC(=O)CC2CC2)cc1-c1ccc(C(=O)NCC2CC2)cc1`, the inhibition in assay [1] was 2.95%; in assay [2], 2.84%; in assay [3], 3.34%; in assay [4] it was -0.3%; in [5] it was -0.84%; in [6], 7.49%. The inhibition in assay [7] turned out to be 10.9%; in [8] it was 6.96%; in assay [9] it was 7.62%; in assay [10], 11.5%.
As to `COc1cccc(-n2ncc3c(N/N=C/c4ccc(C)cc4)ncnc32)c1`, the inhibition was 5.56% in [1]; 4.56% in assay [2]; 12.5% in [3]; 1.46% in assay [4]; 4.68% in [5]; -5.6% in assay [6]. In addition, the inhibition in [7] is -5.11%; in assay [8], -1.83%; in [9], 2.47%; in assay [10] it was -3.26%.
On to `c1ccc(Nc2ncc(-c3ccccc3)o2)cc1`, for which the inhibition in assay [1] turned out to be 3.27%; in assay [2] it was 3.06%; in [3], 6.25%; in [4] it was 1.79%; in [5], 3.97%; in assay [6], 6.09%. Moreover, the inhibition in [7] is 8.99%; in [8] it was 0.95%; in assay [9], 2.54%; in assay [10], 6.27%.
Regarding `CCS(=O)(=O)c1ccc(OC)c(Nc2nccc(N(C)c3ccc4c(C)n[nH]c4c3)n2)c1`, the inhibition in assay [1] is -0.61%; in [2] it was 3.29%; in assay [3] it was 6.46%; in assay [4], -1.76%; in assay [5], -2.8%; in [6] it was 4.57%. In addition, the inhibition in [7] came out at 2.19%; in assay [8], 3.81%; in [9] it was 8.77%; in assay [10], 7.35%.
For `N#Cc1cccc(Nc2nccc(-c3cnn4ncccc34)n2)c1`, the inhibition was 35.4% in assay [1]; 17.8% in [2]; 63.4% in assay [3]; -1.28% in assay [4]; -0.33% in assay [5]; 3% in assay [6]. For the same compound, the inhibition in assay [7] turned out to be 3.73%; in [8], 3.25%; in [9] it was 10.6%; in [10], 3.73%.
On to `CCn1c(-c2nonc2N)nc2c(C#CC(C)(C)O)nc(OCCNC)cc21`, for which the inhibition is 3.51% in assay [1]; 3.94% in [2]; 7.7% in assay [3]; -0.53% in [4]; 2.52% in assay [5]; -0.01% in assay [6]. In addition, the inhibition was determined as 1.87% in [7], 3.74% in assay [8], 6.21% in assay [9] and 1.77% in [10].
Regarding `CCS(=O)(=O)c1ccc(OC)c(Nc2ncc(-c3cccc(OC)c3)o2)c1`, the inhibition is 6.74% in assay [1]; 1.91% in assay [2]; 9.35% in assay [3]; -0.13% in [4]; 1.2% in [5]; 1.44% in [6]. The inhibition was found to be 3.19% in [7], 1.56% in assay [8], 2.17% in assay [9] and 2.65% in assay [10].
Take `COc1cc(Nc2nccc(-c3cnn4ncccc34)n2)cc(OC)c1`: the inhibition in [1] is 15.2%; in assay [2], 6.12%; in assay [3] it was 36.4%; in assay [4], 1.42%; in [5] it was -0.26%; in assay [6], -0.97%. Moreover, the inhibition in assay [7] stood at 7.68%; in [8], 1.81%; in [9], 14.1%; in assay [10], 1.9%.
Turning to `CCn1c(-c2nonc2N)nc2ccc(F)cc21`, the inhibition was 3.68% in [1]; 3.98% in assay [2]; 3.55% in assay [3]; -2.59% in [4]; -2.75% in assay [5]; 3.58% in assay [6]. Also, the inhibition was 8.57% in [7], 3.29% in assay [8], 4.58% in assay [9] and 8.42% in [10].
In the case of `Cc1ccc(C(=O)NC2CC2)cc1-c1ccc2[nH]ncc2c1`, the inhibition in assay [1] is -2.98%; in [2], -2.96%; in [3] it was 1.9%; in assay [4], -2.05%; in assay [5], -2.16%; in [6], -1.76%. In addition, the inhibition in assay [7] is -4.22%; in assay [8], -4.46%; in assay [9], -3.82%; in assay [10], -2.57%.
Turning to `Nc1nccc(-c2c(-c3ccc(F)cc3)ncn2CCCN2CCOCC2)n1`, the inhibition in [1] is 2.46%; in assay [2], 1.96%; in [3], 2.44%; in assay [4] it was 0.27%; in assay [5], -0.08%; in [6], 3.25%. For the same compound, the inhibition in [7] was found to be 5.25%; in assay [8], 1.76%; in assay [9], 4.69%; in assay [10] it was 5.49%.
Take `O=S(=O)(CCOCc1ccc(-c2ccc3ncnc(Nc4ccc(OCc5cccc(F)c5)c(Cl)c4)c3c2)o1)c1ccccc1`: the inhibition in [1] is -0.9%; in [2], 0.42%; in assay [3] it was 1.29%; in assay [4] it was -1.19%; in assay [5], -1.67%; in [6] it was 3.34%. In addition, the inhibition in [7] was found to be 2.55%; in assay [8] it was 1.33%; in assay [9], 3.09%; in assay [10], 1.67%.
Regarding `O=C1Nc2ccccc2/C1=C/Nc1ccc2[nH]c(=O)[nH]c2c1`, the inhibition in assay [1] is 6.6%; in assay [2] it was 4.2%; in assay [3], 14.1%; in [4] it was -1.23%; in assay [5], -1.4%; in [6] it was 0.84%. In addition, the inhibition in assay [7] turned out to be 15.7%; in [8] it was 5.95%; in [9], 23.3%; in [10] it was 1.92%.
